Results filed as inconclusive are left out. Calls of active or inactive are those of the source. How the source made its calls, unless noted: active means hit-call score of the fitted dose curve at least 0.9, where 1 is the maximum; inconclusive means response in the unintended direction; inactive means score below 0.9.

Assay [1] has as its target human Thyroid Receptor alpha (THRa1), THRA (gene 7067) (UniProt P10827). The experiment in a line: ATG_THRa1_TRANS: Attagene TRANS-FACTORIAL HepG2 Assay for human Thyroid Receptor alpha (THRa1) (AID 2283014). In a few lines: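 Measured here is mRNA from a GAL4-UAS reporter in transfected HepG2 cells carrying a Gal4-fused receptor, 24 h post-dose. DMSO served as negative control and baseline.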

Assay [2] concerns the target Retinoic acid receptor RXR-alpha (Homo sapiens) (UniProt P19793). In words: OT_NURR1_NURR1RXRa_0480: Odyssey Thera (OT) 8-hour HEK293T Protein Complementation Assay for Nurr1/retinoid X receptor (RXR) (AID 2283385). The gist of the method:
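Read-out: fluorescence from protein-fragment complementation between Nurr1 and RXRα in human HEK293T cells, 8 h after dosing. DMSO served as negative control; increased signal counted as activity.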

For assay [3] the target is unchanged. The experiment in a line: OT_NURR1_NURR1RXRa_1440: Odyssey Thera (OT) 24-hour HEK293T Protein Complementation Assay for Nurr1/retinoid X receptor (RXR) (AID 2283386). The gist of the method:
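Fluorescence PCA read-out; HEK293T; 24 h post-dose; bait/prey fused to reporter fragments; gain-of-signal fit vs DMSO negative control.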

For assay [4], the target named is Peroxisome proliferator-activated receptor gamma (Homo sapiens) (UniProt P37231). In words: OT_PPARg_PPARgSRC1_0480: Odyssey Thera (OT) 8-hour Protein-Complementation Assay for Peroxisome Proliferator-activated Receptor Gamma / SRC-1 Co-activator (AID 2283387).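 Further: nuclear to cytoplasmic split Venus YFP fluorescence ratio reporting PPARg SRC-1 interaction.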 In a few lines: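 HEK293T transiently transfected with PPARg and SRC-1 fused to Venus YFP fragments, compounds 8 h at 37C. Fixed, Draq5-stained cells imaged; nuclear/cytoplasmic 488 nm fluorescence ratio over at least 350 cells per image; gain fitted versus DMSO.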
Peroxisome proliferator-activated receptor gamma (Homo sapiens), sequence (P37231 whole entry, looked up, the tested form may be a part): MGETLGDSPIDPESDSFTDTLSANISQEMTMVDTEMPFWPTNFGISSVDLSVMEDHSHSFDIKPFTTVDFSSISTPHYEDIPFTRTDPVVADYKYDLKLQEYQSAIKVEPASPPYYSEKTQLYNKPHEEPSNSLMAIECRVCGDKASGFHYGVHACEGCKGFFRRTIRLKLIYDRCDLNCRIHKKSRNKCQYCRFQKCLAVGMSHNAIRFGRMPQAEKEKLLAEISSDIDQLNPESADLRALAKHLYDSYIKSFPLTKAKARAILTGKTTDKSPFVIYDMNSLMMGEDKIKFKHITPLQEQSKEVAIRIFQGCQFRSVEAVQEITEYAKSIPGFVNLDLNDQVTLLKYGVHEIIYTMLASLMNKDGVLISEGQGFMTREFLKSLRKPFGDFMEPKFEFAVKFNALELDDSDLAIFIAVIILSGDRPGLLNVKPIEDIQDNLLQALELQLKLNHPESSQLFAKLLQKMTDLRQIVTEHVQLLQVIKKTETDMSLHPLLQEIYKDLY

Assay [5] shares this target. The experiment in a line: OT_PPARg_PPARgSRC1_1440: Odyssey Thera (OT) 24-hour Protein-Complementation Assay for Peroxisome Proliferator-activated Receptor Gamma/ SRC-1 Co-activator (AID 2283388). In a few lines:
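Cells carrying the PPARg/SRC-1 fragment-complementation reporter receive compound for 24 hours, are fixed and counterstained with Draq5, then imaged. Increased nuclear relative to cytoplasmic YFP fluorescence above DMSO baseline indicates binding activity.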

Assay [6] in a line: ACEA_AR_agonist_AUC_viability: ACEA Biosciences xCELLigence Real-Time Cell Analysis on Androgen Receptor Agonism for Viability (AID 2283775). In a few lines: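 Viability endpoint from xCELLigence impedance in 22Rv1 prostate cells at 80 h. Eight-point series, 100 uM maximum final.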
Assay [7] in a line: ACEA_AR_antagonist_AUC_viability: ACEA Biosciences xCELLigence Real-Time Cell Analysis on Androgen Receptor Antagonism for Viability (AID 2283776).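 Further: area under impedance growth curve at 80 h after dosing as viability; hits lower the growth signal relative to DMSO meaning cytotoxicity.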 The gist of the method:
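22Rv1 human prostate cancer cells were seeded on electrode plates, monitored overnight, then exposed to eight 1:4 dilutions from 100 uM final. Impedance-based growth kinetics at 80 h gave an AUC viability endpoint normalized to DMSO.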

The target of assay [8] is Bile acid receptor (Homo sapiens) (UniProt Q96RI1). The experiment in a line: ATG_FXR_TRANS: Attagene TRANS-FACTORIAL HepG2 Assay for Farnesoid X Receptor (FXR) (AID 2282979).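 Further: hits raise reporter mRNA above DMSO so AC50 marks FXR activation.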 The following applies: HepG2 Attagene TRANS FXR-GAL4 reporter transcription. The gist of the method: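 After 24 h chemical treatment of transfected HepG2 cells, GAL4-UAS reporter transcripts driven by an exogenous FXR-GAL4 fusion were measured by RT-PCR and capillary electrophoresis. Increases over DMSO were fitted.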
Bile acid receptor (Homo sapiens), sequence (Q96RI1 whole entry, looked up, the tested form may be a part): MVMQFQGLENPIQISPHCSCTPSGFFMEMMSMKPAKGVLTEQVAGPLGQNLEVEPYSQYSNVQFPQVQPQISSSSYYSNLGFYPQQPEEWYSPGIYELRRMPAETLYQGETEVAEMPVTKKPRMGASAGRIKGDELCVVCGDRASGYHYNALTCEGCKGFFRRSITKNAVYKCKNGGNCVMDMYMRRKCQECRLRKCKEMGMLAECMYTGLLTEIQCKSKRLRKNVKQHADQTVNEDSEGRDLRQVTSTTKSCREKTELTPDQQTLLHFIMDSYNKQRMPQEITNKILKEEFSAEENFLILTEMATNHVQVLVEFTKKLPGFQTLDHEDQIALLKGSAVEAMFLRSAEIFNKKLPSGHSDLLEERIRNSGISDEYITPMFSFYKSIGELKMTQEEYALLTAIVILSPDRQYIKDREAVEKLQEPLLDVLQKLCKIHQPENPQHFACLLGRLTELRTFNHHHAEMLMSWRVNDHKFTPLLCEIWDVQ

For assay [9], the target named is Oxysterols receptor LXR-beta (Homo sapiens) (UniProt P55055). The experiment in a line: ATG_LXRb_TRANS: Attagene TRANS-FACTORIAL HepG2 Assay for human Liver X Receptor beta (LXRb) (AID 2282981). The following applies: HepG2 Attagene TRANS GAL4-LXRb reporter, mRNA. The gist of the method:
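Readout: fluorescent reporter mRNA fragments resolved by capillary electrophoresis after RT-PCR. System: transiently transfected human HepG2, exogenous LXRb-Gal4 chimera driving GAL4-UAS reporter, 24 h dosing. Activity fitted upward against DMSO baseline.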

Assay [10] has as its target Estrogen receptor beta (Homo sapiens) (UniProt Q92731). In words: OT_ER_ERbERb_1440: Odyssey Thera (OT) 24-hour HEK293T Protein-Complementation Assay for Estrogen Receptor-beta/-beta Homodimer (AID 2283380).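 Further: scored as signal increase over DMSO baseline for both agonists and antagonists.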 In a few lines:
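HEK293T cells stably expressing ER beta LBD (aa 310-547) homodimer fragment-complementation reporter, dosed 24 h. Cells formaldehyde-fixed, Draq5-stained; gain in nuclear (agonist) or nuclear plus cytoplasmic (antagonist) fluorescence versus DMSO read by laser scanning cytometry.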

Assay [11] has the same target. The experiment in a line: OT_ER_ERbERb_0480: Odyssey Thera (OT) 8-hour HEK293T Protein-Complementation Assay for Estrogen Receptor-beta/-beta Homodimer (AID 2283357).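 Further: active means signal gain over DMSO baseline.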 In a few lines:
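Homodimerization of ER-beta LBD measured by protein-fragment complementation in HEK293T; 8 h dosing; fixed, Draq5 counterstain; fluorescence intensity gain over DMSO baseline, positive fitting direction; laser scanning cytometry.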

The nature of assay [12]: ATG_ERE_CIS: Attagene CIS-FACTORIAL HepG2 Assay for Estrogen Response Element (ERE) (AID 2282940; active means hit-call score of the fitted dose curve at least 0.9, where 1 is the maximum; inactive means score below 0.9). The following applies: HepG2 ERE cis-reporter, Attagene RNA transcript; actives raise or lower the signal. In a few lines: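 Cells used were human hepatoma HepG2, transfected with multiple reporter transcription units under cis-regulatory promoters. Reporter mRNA, read 24 h post-dosing via fluorescent RT-PCR products on capillary electrophoresis, was fitted bidirectionally relative to DMSO.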

Assay [13] in a line: BSK_3C_TissueFactor: BioMAP Diversity Plus: 3C Assay for Tissue Factor Biomarker Activity (AID 2282997; active means hit-call score of the fitted dose curve at least 0.9, where 1 is the maximum; inactive means score below 0.9). The following applies: BioMAP 3C HUVEC, tissue factor biomarker readout; actives raise or lower the signal. The gist of the method: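 In this endothelial system, HUVEC are treated for 24 h and Tissue Factor is assessed by ELISA, normalised to DMSO.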
Assay [14] is described as follows: BSK_3C_uPAR: BioMAP Diversity Plus: 3C Assay for Urokinase-type plasminogen activator receptor (uPAR) Biomarker Activity (AID 2282998; active means hit-call score of the fitted dose curve at least 0.9, where 1 is the maximum; inactive means score below 0.9). The following applies: BioMAP 3C HUVEC, uPAR biomarker ELISA; actives raise or lower the signal. In a few lines:
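Dose primary human umbilical vein endothelial cells, incubate 24 h, measure cell-surface uPAR by ELISA, then fit the signal in both directions against the DMSO negative control.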
Background: An ELISA detects its analyte on a solid surface through an enzyme-linked reagent.

Assay [15] is described as follows: BSK_4H_Eotaxin3: BioMAP Diversity Plus: 4H Assay for Eotaxin 3 Biomarker Activity (AID 2283000; active means hit-call score of the fitted dose curve at least 0.9, where 1 is the maximum; inactive means score below 0.9;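 further: CCL26 protein level quantified by ELISA in parallel with SRB cytotoxicity check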). The following applies: primary human endothelial cells (HUVEC); actives raise or lower the signal. In a few lines:
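ELISA quantitation of CCL26 (Eotaxin-3) protein from chemically dosed human vascular endothelial cells at 24 h; increases and decreases both scored relative to DMSO-treated baseline.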

Read-out in assay [16]: Interleukin-1 alpha (IL1a), IL1A (gene 3552)
The experiment in a line: BSK_BE3C_IL1a: BioMAP Diversity Plus: BE3C Assay for Interleukin-1 alpha (IL1a) Biomarker Activity (AID 2283016; active means hit-call score of the fitted dose curve at least 0.9, where 1 is the maximum; inactive means score below 0.9). The following applies: primary human bronchial epithelial cells; actives raise or lower the signal. The gist of the method: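 ELISA read-out of IL-1a from human lung bronchial epithelial primary cells, 24 h post-dose. Gain or loss of signal fitted relative to DMSO negative control.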

Read-out in assay [17]: Monocyte Chemoattractant Protein-1 (MCP1), CCL2 (gene 6347)
The experiment in a line: BSK_3C_MCP1: BioMAP Diversity Plus: 3C Assay for Monocyte Chemoattractant Protein-1 (MCP1) Biomarker Activity (AID 2283017; active means hit-call score of the fitted dose curve at least 0.9, where 1 is the maximum; inactive means score below 0.9). The following applies: primary human endothelial cells (HUVEC); actives raise or lower the signal. The gist of the method:
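Using human vascular primary endothelium, researchers measured MCP-1 by ELISA 24 h after treatment, with DMSO serving as negative control for bidirectional fitting.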

Read-out in assay [18]: Interleukin-8 (IL8), CXCL8 (gene 3576)
In words: BSK_3C_IL8: BioMAP Diversity Plus: 3C Assay for Interleukin-8 (IL8) Biomarker Activity (AID 2283020; active means hit-call score of the fitted dose curve at least 0.9, where 1 is the maximum; inactive means score below 0.9). The following applies: primary human endothelial cells (HUVEC); actives raise or lower the signal. The gist of the method: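 HUVEC, 3C stimulation; 24 h compound exposure; IL-8 read by ELISA; gain or loss of signal fitted relative to DMSO control.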

Read-out in assay [19]: Monokine induced gamma interferon (MIG), CXCL9 (gene 4283)
In words: BSK_3C_MIG: BioMAP Diversity Plus: 3C Assay for Monokine induced gamma interferon (MIG) Biomarker Activity (AID 2283021; active means hit-call score of the fitted dose curve at least 0.9, where 1 is the maximum; inactive means score below 0.9). The following applies: primary human endothelial cells (HUVEC); actives raise or lower the signal. In a few lines: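 HUVEC, 3C system; 24 h chemical exposure; MIG by ELISA; bidirectional fit vs DMSO baseline.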

Assay [20] is described as follows: ATG_GAL4_TRANS: Attagene TRANS-FACTORIAL HepG2 Assay for GAL4 (Internal Marker) (AID 2282976). The following applies: HepG2 Attagene TRANS GAL4 internal marker reporter. In a few lines: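 Liver HepG2 line bearing multiplexed GAL4-UAS reporter constructs; 24 h chemical treatment. Transcripts were quantified as fluorescent fragments on capillary electrophoresis after RT-PCR and HpaI cut, with activity fitted upward from DMSO.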

Oxysterols receptor LXR-beta (Homo sapiens), sequence (P55055 whole entry, looked up, the tested form may be a part): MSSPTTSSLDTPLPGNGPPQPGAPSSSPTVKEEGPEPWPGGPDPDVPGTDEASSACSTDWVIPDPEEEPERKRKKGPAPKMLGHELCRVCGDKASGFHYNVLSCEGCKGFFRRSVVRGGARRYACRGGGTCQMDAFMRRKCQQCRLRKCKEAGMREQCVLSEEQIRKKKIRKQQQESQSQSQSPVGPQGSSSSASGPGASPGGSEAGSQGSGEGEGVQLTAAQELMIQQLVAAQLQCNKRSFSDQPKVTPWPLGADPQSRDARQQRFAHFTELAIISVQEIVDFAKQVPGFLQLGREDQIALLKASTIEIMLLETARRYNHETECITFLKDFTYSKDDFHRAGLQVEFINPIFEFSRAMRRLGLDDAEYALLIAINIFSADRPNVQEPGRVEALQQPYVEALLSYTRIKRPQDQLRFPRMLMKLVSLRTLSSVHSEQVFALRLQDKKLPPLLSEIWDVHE
Retinoic acid receptor RXR-alpha (Homo sapiens), sequence (P19793 whole entry, looked up, the tested form may be a part): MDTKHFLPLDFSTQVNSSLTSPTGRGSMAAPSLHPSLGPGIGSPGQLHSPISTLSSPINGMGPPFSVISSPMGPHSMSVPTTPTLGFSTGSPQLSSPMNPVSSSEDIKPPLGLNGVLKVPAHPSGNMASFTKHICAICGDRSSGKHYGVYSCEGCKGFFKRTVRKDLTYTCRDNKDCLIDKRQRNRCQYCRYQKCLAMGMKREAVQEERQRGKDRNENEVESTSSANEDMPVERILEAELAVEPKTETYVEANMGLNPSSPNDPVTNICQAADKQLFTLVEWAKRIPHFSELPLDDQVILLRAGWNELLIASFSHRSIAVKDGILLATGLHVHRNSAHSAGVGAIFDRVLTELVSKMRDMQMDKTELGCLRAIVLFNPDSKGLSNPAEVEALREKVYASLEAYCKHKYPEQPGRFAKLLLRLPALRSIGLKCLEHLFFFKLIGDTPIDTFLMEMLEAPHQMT
Estrogen receptor beta (Homo sapiens), sequence (Q92731 whole entry, looked up, the tested form may be a part): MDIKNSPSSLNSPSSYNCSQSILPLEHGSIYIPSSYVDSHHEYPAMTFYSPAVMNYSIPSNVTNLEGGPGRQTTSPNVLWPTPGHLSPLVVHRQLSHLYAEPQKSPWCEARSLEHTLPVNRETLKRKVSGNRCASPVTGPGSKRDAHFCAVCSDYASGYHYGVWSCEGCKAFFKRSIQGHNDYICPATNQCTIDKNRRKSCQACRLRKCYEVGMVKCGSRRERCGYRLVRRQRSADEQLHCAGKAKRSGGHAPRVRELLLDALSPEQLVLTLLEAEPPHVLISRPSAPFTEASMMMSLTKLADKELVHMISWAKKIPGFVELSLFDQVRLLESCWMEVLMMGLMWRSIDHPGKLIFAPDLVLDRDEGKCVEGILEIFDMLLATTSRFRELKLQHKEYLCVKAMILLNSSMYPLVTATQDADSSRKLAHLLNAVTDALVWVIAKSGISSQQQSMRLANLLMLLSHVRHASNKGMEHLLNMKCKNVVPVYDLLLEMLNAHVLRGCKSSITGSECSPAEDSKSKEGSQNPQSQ
human Thyroid Receptor alpha (THRa1), THRA (gene 7067), sequence (P10827 whole entry, looked up, the tested form may be a part): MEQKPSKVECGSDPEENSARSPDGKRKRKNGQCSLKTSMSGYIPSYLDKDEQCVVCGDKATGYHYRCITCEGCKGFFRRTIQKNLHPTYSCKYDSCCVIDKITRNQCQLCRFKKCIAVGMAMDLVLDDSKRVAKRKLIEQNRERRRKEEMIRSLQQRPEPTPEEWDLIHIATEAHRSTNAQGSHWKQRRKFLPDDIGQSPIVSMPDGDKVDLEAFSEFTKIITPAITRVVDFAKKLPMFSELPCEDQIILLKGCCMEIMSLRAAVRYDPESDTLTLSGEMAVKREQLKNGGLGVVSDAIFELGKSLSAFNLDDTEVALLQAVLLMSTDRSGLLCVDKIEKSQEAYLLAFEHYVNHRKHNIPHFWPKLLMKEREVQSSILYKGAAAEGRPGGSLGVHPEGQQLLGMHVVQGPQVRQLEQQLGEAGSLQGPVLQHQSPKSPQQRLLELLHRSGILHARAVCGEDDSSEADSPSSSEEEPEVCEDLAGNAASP

Take `C=CCc1ccc(OC(=O)Cc2ccccc2)c(OC)c1`: the compound was called inactive in [1].

On to `CC(C)(Cl)Cl`, for which the outcome in assay [2], in assay [3], in assay [4], in assay [5] and in [6] was inactive. Also, in [7], the concentration at half-maximal activity (AC50) was 0.413 µM (active).

Take `CC(O)CN(CC(C)O)CC(C)O` (configuration not stated): the call in assay [8], in [9], in [1], in [10], in assay [2] and in assay [3] was inactive. The outcome in assay [6] was inactive.

For the compound `CCC(=O)c1ccc(Cl)cc1`, the outcome in assay [9], in assay [11], in [10], in assay [2], in assay [3] and in assay [4] was inactive. The compound was called inactive in [5] and in assay [6].

On to `CCCCOP(=O)(O)OCCCC`, for which the compound was called inactive in assay [12], in assay [8] and in [1].

Regarding `C=CCO`, the outcome in assay [2], in assay [3] and in [6] was inactive.

On to `Nc1ccccc1C(=O)Oc1ccc2ccccc2c1`, for which the AC50 in assay [12] was 18.1 µM (active). Moreover, in [1], the compound was classed as inactive.

`N#CC(c1ccccc1)c1ccccc1`: the compound was classed as inactive in assay [8].

Regarding `O=S(=O)(O)OOS(=O)(=O)O`, the call in assay [1], in assay [11], in assay [10], in assay [2], in [4] and in assay [5] was inactive. In addition, the result in assay [6] and in [7] was inactive.

Turning to `CCCOC(=O)c1ccccc1C(=O)OCCC`, the AC50 in assay [12] is 49.8 µM (active); in assay [17], 20 µM (active). The compound was called inactive in [8], in assay [9], in assay [13], in assay [14], in assay [15] and in assay [1]. Also, the result in [16], in assay [18] and in assay [19] was inactive.

As to `Nc1c(Cl)c(Cl)c(Cl)c(Cl)c1Cl`, in assay [1], the compound was classed as inactive.

For `Oc1ccc(Cl)cc1`, the outcome in assay [2], in assay [3], in assay [4], in assay [5] and in [7] was inactive.

As to `CCCCOC(=O)CCC(=O)OCCCC`, in assay [20], the compound was called inactive.

Regarding `CCOC(=O)C1OC1(C)c1ccccc1` (configuration not stated), the outcome in [11], in assay [2], in [3], in assay [4], in [5] and in [6] was inactive. Also, in assay [10], the concentration at half-maximal activity (AC50) was 37.3 µM (active).

Consider `C[C@]12CCC(=O)C(O)=C1CC[C@@H]1[C@@H]2CC[C@]2(C)C(=O)CC[C@@H]12`, for which the AC50 in [12] was 16.8 µM (active). Further, the result in assay [20] and in [9] was inactive.

Consider `c1cc(OCC2CO2)ccc1Cc1ccc(OCC2CO2)cc1` (configuration not stated), for which the call in assay [12] was inactive.

With `N#Cc1cc(I)c(O)c(I)c1`, the outcome in [20] was inactive.

For the compound `CCOC(=O)COc1ccc(Cl)cc1Cl`, the compound was classed as inactive in [2] and in assay [3].

Turning to `CCOC(=O)NC(=S)Nc1ccccc1NC(=S)NC(=O)OCC`, the result in [1], in assay [11], in [10], in assay [4] and in [5] was inactive. The half-maximal activity concentration (AC50) in assay [7] was 4.35 µM (active).

As usually defined, the AC50 is the concentration giving half of the maximal activity seen.

(Values after PubChem BioAssay (EPA / NIEHS).)
